mHtt clearance: compounds clearing mutant huntingtin protein; hit rate 0.42% among 47,000; inhibition, % at 1.5 µM; AID 853; HeLa Exon1htt(103Q)mCFP, aggregate imaging; zero = plate's median compound well;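 active means inhibition of aggregate fluorescence above about 70%, also judged a hit by eye on the cell image, limit read from the data, passing the limit was not always enough; inconclusive means no rule stated for this call; inactive means not judged a hit on image review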;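 further: cells exposed to compound for three days before fixation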
DUSP1 inh: inhibitors of human MKP-1 phosphatase. recombinant MKP-1, OMFP hydrolysis fluorescence. inhibition, %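 (compounds tested at a single concentration somewhere between 10 and 100 µM)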. P28562. AID 374. hit rate 0.15% among 65,000;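 active means inhibition above about 50%, limit read from the data; inconclusive means inhibition over screen mean plus 3 SD, below that limit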;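 further: 0% = DMSO max control wells and 100% = wells with enzyme stopped by NaOH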
Target sequence (P28562 whole entry, looked up): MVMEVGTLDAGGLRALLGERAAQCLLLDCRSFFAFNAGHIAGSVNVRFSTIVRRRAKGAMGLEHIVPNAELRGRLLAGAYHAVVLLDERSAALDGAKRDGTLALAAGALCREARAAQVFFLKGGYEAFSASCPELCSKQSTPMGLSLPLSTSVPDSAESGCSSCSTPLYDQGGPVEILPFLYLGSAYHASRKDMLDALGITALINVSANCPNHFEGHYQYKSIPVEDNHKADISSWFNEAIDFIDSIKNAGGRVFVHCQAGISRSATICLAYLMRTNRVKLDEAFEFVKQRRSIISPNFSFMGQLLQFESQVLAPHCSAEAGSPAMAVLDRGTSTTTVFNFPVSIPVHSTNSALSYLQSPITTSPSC
Cdc25B inh: inhibitors of human Cdc25B phosphatase. recombinant Cdc25B, OMFP fluorescence Ex485/Em525. hit rate 0.1% among 65,000. AID 368. P30305. inhibition, %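 (compounds tested at 10 µM final in the well)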; in the data active means inhibition above about 50%
MMP-13 inhibitor: MMP13 (human) collagenase inhibition | MMP-13 fTHP FRET cleavage, Mca fluorescence | inhibition, % at 4 µM | P45452 | hit rate 0.07% among 65,000 | AID 570;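 active means inhibition above the mean of compound-free control plate wells plus 3 SD, cut at about 14% in these data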;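 further: 0% = DMSO wells and 100% = wells with reference MMP-13 inhibitor after basal subtraction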
WNV NS2B-NS3 inh: WNV NS2B-NS3 proteinase inhibition | hit rate 0.18% among 65,000 | P06935 | WNV NS2B-NS3 protease, fluorogenic substrate Ex360/Em465; stronger effect = lower value | AID 577 | z-score (no concentration beside the values); in the data active means z-score below about -3
* = called active by the depositor; ? = inconclusive; . = no result shown. Sampled rows, rich in hits. Any-hit rate of the full collection: about 0.62%.

SMILES	mHtt clearance	DUSP1 inh	Cdc25B inh	MMP-13 inhibitor	WNV NS2B-NS3 inh
CCC(C)(C)NC(=O)C(c1cccn1C)N(Cc1ccc(OC)cc1)C(=O)Cn1nnc2ccccc21 (stereo not given)	-11	.	.	.	.
Cn1cc(C(=O)NCN2CCCCC2)c2ccccc21	.	-18	2	-2	-6.6*
CCOC(=O)Cc1csc(NC(NC(=O)OCC)(C(=O)OCC)C(F)(F)F)n1 (stereo not given)	6	.	.	.	.
Cc1ccc(SCc2nc(-c3ccncc3)no2)cc1	46	-7	-11	6	0.5
c1ccc2sc(N3CN(CCN4CCOCC4)CN(c4nc5ccccc5s4)C3)nc2c1	.	32	-11	4	-0.51
CC(=O)Nc1nc2ccccc2n1CCOc1ccccc1Cl	43	-6	-1	2	-5.6*
CN(C)CC1CCCCC1C1(O)c2ccccc2CSc2sccc21 (stereo not given)	5	.	.	.	.
Nc1ccc(S(=O)(=O)Nc2ccccn2)cc1	.	-10	-15	-7	-3.1*
CCCn1c(NCc2ccc(N(C)C)cc2)nc2ccccc21	-4	2	3	-3	0.81
CCOC(=O)C1CCN(CC(=O)Nc2c(C(=O)OC)[nH]c3ccc(Cl)cc23)CC1	6	0	1	-22	0.6
O=C(COC(=O)c1cccc(C(=O)OCC(=O)NC2CCCCC2)n1)NC1CCCCC1	-67	34	-5	2	-1.3
COc1ccc(Cn2nnnc2C(c2cc3cccc(C)c3[nH]c2=O)N2CCOCC2)cc1 (stereo not given)	.	7	52*	-3	-0.54
COC(=O)c1ccc(CSc2nc3scc(-c4cccs4)c3c(=O)[nH]2)o1	1	34	16	17*	-0.68
CCN(CC)C(=O)c1cnn(-c2ccccc2)c1NC(=O)c1cccs1	55	.	.	.	.
CCN1CCc2c(sc(NC(=O)c3ccc(S(=O)(=O)N4CCOCC4)cc3)c2C(N)=O)C1	.	9	-1	2	-1.9
COc1nc(OC/C(N)=N/O)nc(N2CCOCC2)n1	.	-11	66*	-1	-0.78
Cc1cc(NC(=O)CSc2nc(C3CC3)nc3sc4c(c23)CCC(C)C4)no1 (stereo not given)	72*	9	-5	1	0.65
Nc1cc(OC(=O)c2ccco2)nn1S(=O)(=O)c1ccc(F)cc1	.	20	-9	-2	-11*
Cc1nnsc1NC(=O)OCc1ccc(C(F)(F)F)cc1	-44	.	.	.	.
COc1ccc2[nH]c(=O)c(C(c3nnnn3C3CCCC3)N3CCN(Cc4ccc5c(c4)OCO5)CC3)cc2c1 (stereo not given)	-34	.	.	.	.
CCCCNC(=O)Nc1nnc(-c2ccc(Cl)cc2)o1	33	.	.	.	.
Cn1c(=O)c(C(=O)c2ccccc2)nc2ccccc21	77*	-7	0	8	1.4
CC(C)C1Cc2c(sc3[nH]c(=S)n(Cc4ccccc4)c(=O)c23)CO1 (stereo not given)	-14	.	.	.	.
O=C(Nc1ccccc1)c1cccnc1N1CCOCC1	.	1	53*	0	0.77
S=C1COC(c2ccccc2)N1c1ccccc1 (stereo not given)	-14	.	.	.	.
SMILES	mHtt clearance	DUSP1 inh	Cdc25B inh	MMP-13 inhibitor	WNV NS2B-NS3 inh
CCOCCCN1C(=O)C(O)=C(C(C)=O)C1c1cccs1 (stereo not given)	-28	.	.	.	.
CCOC(=O)c1c(NC(=O)CSc2nnc(-c3ccccc3C)n2C)sc(C(C)=O)c1C	76*	15	1	6	1.4
CCCNC(=O)CN(CCc1ccccc1)S(C)(=O)=O	-5	.	.	.	.
CCOc1ccc(Nc2nc(C)cc(C)c2C#N)cc1	77*	20	-6	3	-1.3
Cc1cc(NC(=O)CCCOc2ccc(Cl)cc2Cl)no1	.	8	64*	3	0.25
CC(C)[C@H](NC(=O)[C@@H]1CSCN1C(=O)OC(C)(C)C)C(=O)NCC1CCC(C(=O)O)CC1 (stereo not given in full)	76*	-18	-7	-3	0.45
COC(=O)Cn1nc(-c2ccccc2)c2ccccc21	.	26	-8	-8	0.53
COc1ccc(S(=O)(=O)Nc2ccccn2)cc1OC	-64	20	-5	4	1.1
COc1ccc(-c2nc3c(=O)n(C)c(=O)[nH]c3n2CCc2ccccc2)cc1	.	20	-3	-348	-3.5*
CCOc1ccc(NS(=O)(=O)c2ccc3[nH]cc(C(=O)NCC4CCCO4)c(=O)c3c2)cc1 (stereo not given)	-18	10	14	2	-0.49
Cc1cccc(N2CCN(S(=O)(=O)c3ccc4c(c3)CCN4C(=O)CCC(=O)O)CC2)c1C	.	51*	9	-9	0.23

Screening results as filed in PubChem BioAssay.
